USP10 inh: human USP10 deubiquitinase inhibition. Q14694. purified USP10, Ub-rhodamine fluorescence, 60 min. inhibition, % at 20 µM. 47,000 tested, 1.1% active. AID 1645856
USP7 inh: inhibitors of human USP7 deubiquitinase | Q93009 | purified USP7, Ub-rhodamine cleavage fluorescence | inhibition, % at 20 µM | 47,000 tested, 0.3% active
USP8 block: human USP8 deubiquitinase inhibition; purified USP8, Ub-rhodamine cleavage fluorescence, 30 min; inhibition, % at 20 µM; P40818; AID 1645853; 47,000 tested, 4.2% active
UCHL1 inh: blocks human UCHL1 ubiquitin-rhodamine cleavage; P09936; purified UCHL1, Ub-rhodamine cleavage fluorescence; 47,000 tested, 0.2% active; inhibition, % at 20 µM
* hit, by the source's call. Most compounds without a hit are left out; they make up all but 4.6% or so of the library. No stated cut-off is given here; in the data, active means inhibition above about 30%; inactive means the rest.

SMILES | USP10 inh | USP7 inh | USP8 block | UCHL1 inh
COc1ccc(-n2c(-c3ccccc3)cn3c(-c4ccccc4)c(-c4ccccc4)nc23)cc1 | 5 | 1 | 80* | 3
c1ccc(CNc2ccc(-c3nc(-c4ccccc4)no3)nn2)cc1 | 6 | 9 | 42* | -3
O=C(Cn1cc(C(=O)c2ccccc2)c(=O)c2cc3c(cc21)OCCO3)Nc1ccc(F)cc1 | 12 | 5 | 9 | -2
CCc1nc2c(C#N)c(-c3ccc(Cl)cc3)ccn2n1 | 24 | -45 | 36* | 7
COc1cc(/C=C/C(=O)OCC(=O)Nc2ccc([N+](=O)[O-])cc2OC)ccc1O | 51* | 34* | 55* | 24
CCc1ccc(S(=O)(=O)Nc2ccc3[nH]ncc3c2)cc1 | 1 | 4 | 35* | 1
CS(=O)(=O)N(Cc1ccco1)Cc1cc2ccccc2[nH]c1=O | -1 | -2 | -2 | 1
Cc1ccccc1NC(=O)CSc1nnc2ccc(C(=O)NCc3ccccc3)cn12 | -1 | -5 | 45* | -3
Cc1ccc(-c2cc3nc(Nc4ccc(C(N)=O)cc4)ccn3n2)cc1 | -6 | -6 | 71* | -3
Cc1cccc(S(=O)(=O)Nc2ccc(N3CCN(C)CC3)c(C(=O)O)c2)c1 | 4 | -11 | 89* | 2
O=C(Cn1cc(C(=O)c2ccccc2)c(=O)c2cc(F)ccc21)Nc1ccc2c(c1)OCO2 | 26 | 10 | 59* | 1
O=C(Nc1nc2c(s1)CCC2)c1cccc(N2CCNC2=O)c1 | 0 | -3 | -4 | -2
O=C(Cn1c(=O)c2ccccc2n(CC(=O)Nc2cccc(F)c2)c1=O)NCCc1ccccc1 | 30* | 17 | -39 | 2
COc1c(O)c(C)c(C)c(O)c1OC (tested in a mixture with another compound) | 3 | 5 | 9 | 1
COc1cc(O)c2c(O)c3c(cc2c1)C[C@@]1(O)CC(=O)C(C(N)=O)=C(O)[C@@]1(O)C3=O | 11 | 65* | -9 | 70*
O=C(Cc1n[nH]c(Cc2ccc(F)cc2)n1)NC1CCCCCC1 | -2 | -27 | 42* | 0
O=C(Nc1nnc(-c2ccc(Br)cc2)s1)C1CC1 | 5 | 7 | 15 | 0
COc1ccc(-c2cc3nc(Nc4cc(OC)c(OC)c(OC)c4)ccn3n2)cc1 | -11 | 0 | 14 | -6
CC(=O)c1ccc(NC(=O)/C(=C/c2ccco2)n2nnnc2-c2ccccc2)cc1 | 0 | 10 | 62* | 11
O=C(Cc1ccccc1)N1CCN(c2ccnc3cc(Cl)ccc23)CC1 | 0 | -70 | -42 | -1
COc1ccc(C2CNCCN2C(=O)c2ccc3nc[nH]c3c2)cc1 (stereo not drawn) | 2 | 3 | -37 | -1
Cc1cc(NC(=O)C2(c3ccc(F)cc3)CCCC2)n(-c2nc3ccccc3[nH]2)n1 | 11 | 10 | 70* | 6
COc1cccc(N2C(=O)N3CCc4c([nH]c5ccc(OC)cc45)[C@@]3(C)C2=O)c1 | 9 | 7 | 15 | 8
Cc1ccc(S(=O)(=O)CC(=O)Nc2ccc(-c3nc4ccccc4s3)c(O)c2)cc1 | 27 | 10 | 80* | 0
O=c1c2nnn(-c3ccccc3)c2ncn1Cc1cccc(F)c1 | 4 | -2 | 17 | -2
SMILES | USP10 inh | USP7 inh | USP8 block | UCHL1 inh
O=C(NCc1ccco1)c1ccc2c(=O)n(Cc3ccco3)c(=O)[nH]c2c1 | 2 | -13 | 1 | 4
COc1ccccc1CN1C(=O)c2ccccc2CC1(C)C(=O)NC1CCCCC1 (stereo not drawn) | 1 | -2 | 3 | 1
COc1ccc(N2CCN(CCCNC(=O)C3CCN(S(=O)(=O)c4ccc(Br)s4)CC3)CC2)cc1 | -3 | 0 | -1 | 1
COc1ccc2c(C)c(CC(=O)N[C@@H](Cc3c[nH]c4ccccc34)C(=O)O)c(=O)oc2c1C | 1 | 2 | 4 | -1
CCc1ccc(-c2nc(SCC(=O)c3c(N)n(C4CC4)c(=O)[nH]c3=O)n[nH]2)cc1 | -9 | 2 | 36* | -4
COc1ccc(C2CC(=O)C3=C(C2)Nc2ccccc2NC3c2cccnc2)cc1 (stereo not drawn) | -2 | 0 | 12 | 0
COc1cccc(C2c3[nH]c4ccccc4c3C[C@H]3C(=O)N(c4ccc(C(=O)NCCc5ccccc5)cc4)C(=O)N23)c1 (stereo partly drawn) | -7 | -10 | -97 | -10
Cc1ccc(CNS(=O)(=O)c2ccc3onc(C(=O)N4CCCC4)c3c2)cc1 | 3 | 4 | 0 | 3
O=c1[nH]c(-c2cccnc2)nc2c1CCN(Cc1[nH]c3ccccc3c1Cl)C2 | 0 | -1 | 37* | -4
Cc1ccc(Nc2nc(O)c(CC(=O)Nc3cccc(Cl)c3C)s2)cc1C | 30* | 12 | 63* | 2
Cc1ccc(-c2cnc(C3CC3)o2)cc1S(=O)(=O)Nc1ccc(F)c(Cl)c1 | 39* | -37 | 4 | 6
CCc1ccc(NC(=O)CSc2nc3nccnc3c(=O)n2Cc2ccc(F)cc2)cc1 | 21 | 7 | 44* | 4
COc1cccc(C(=O)Nc2nonc2-c2ccc(C(C)C)cc2)c1 | 18 | 9 | 44* | 9
CCOC(=O)N1CCC(NC(=O)c2cc(C(=O)Nc3ccc(S(=O)(=O)N4CCCCC4)cc3)ccc2CO)CC1 | 32* | 8 | -12 | 6
